According to the supplement of paper PMC8540655:
Values without a mark were called inactive.

Test system: Aedes aegypti larvae
Experiment: larval motility relative to same well at 0 h (fraction); higher = more motile (less active compound), active = 0.4 or less
Settings: 10 µM
How it was run: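 Compounds at 10 µM (1% v/v DMSO) were applied to about 10 Aedes aegypti larvae per well in 100 µL, with every plate including solvent and larvicide control wells. Motility movies were taken with INVAPP at 0, 2 and 24 h, and results are medians of three independent larval batches. Relative motility is each well's score expressed as a fraction of its own first score.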

SMILES | larval motility (2 h) | larval motility (24 h)
CCc1nc(N)nc(N)c1C#CC(C)c1cc(OC)cc(-c2ccncc2)c1 (configuration not stated) | 0.87 | 0.417
Nc1nc2c(Cc3cccnc3)c[nH]c2c(=O)[nH]1 | 0.722 | 0.771
CN(C)CCNC(=O)c1cccc2cccnc12 | 0.941 | 0.825
CC#C[C@]1(O)CC[C@H]2[C@@H]3CCC4=CC(=O)CCC4=C3[C@@H](c3ccc(N(C)C)cc3)C[C@@]21C | 0.693 | 0.826
Cc1ccc(N2CCC(CCOc3ccc(S(C)(=O)=O)cc3)CC2)nn1 | 0.943 | 0.683
O=C(Nc1ccc(Cl)c(C(F)(F)F)c1)C(CCCl)C(=O)Nc1ccc(Cl)c(C(F)(F)F)c1 | 0.848 | 0.397 (active)
CC1CCc2c(N3CCC(O)CC3)c(F)cc3c(=O)c(C(=O)O)cn1c23 (configuration not stated) | 1.3 | 0.744
O=C(CCCC(F)(F)F)N1CCC(c2nc(-c3nccs3)no2)CC1 | 0.824 | 1.08
CN1CCN(c2ccc3[nH]c(-c4ccc5[nH]c(-c6ccc(O)cc6)nc5c4)nc3c2)CC1 | 0.732 | 1.11
CC[C@H](CO)Nc1nc(NCc2ccccc2)c2ncn(C(C)C)c2n1 | 0.799 | 0.755
O=C(N[C@H](Cc1cccc2ccccc12)C(=O)NCCc1c[nH]cn1)C1Cc2ccccc2C1 | 0.819 | 0.952
